Measured values published in PubChem BioAssay AID1851 (National Center for Advancing Translational Sciences (NCATS), 2009).
Where “and” joins values, the source holds several entries; their conditions need not be identical. Equal entries are not always repeated. Among all 16,000 compounds or so, about 2,600 (16%) were called active. Not shown: some 20% with an inconclusive outcome. Calls follow the shape of the dose curve; as a rule, active = well fitted curve in the direction sought with a large enough effect; inconclusive = small, poorly fitted or top-dose-only effect, or effect the other way; inactive = no such curve, though single readings can be large or run the other way. The list is a sample of the results. A structure can be active in one record and inactive in another.

molecular target: Cytochrome P450 2D6 (Homo sapiens) (UniProt P10635); assay: Cytochrome panel assay with activity outcomes; conditions: recombinant CYP, pro-luciferin dealkylation, luminescence, p450-cyp2d6; series mostly up to 57.1 µM
Sequence (P10635 whole entry, looked up): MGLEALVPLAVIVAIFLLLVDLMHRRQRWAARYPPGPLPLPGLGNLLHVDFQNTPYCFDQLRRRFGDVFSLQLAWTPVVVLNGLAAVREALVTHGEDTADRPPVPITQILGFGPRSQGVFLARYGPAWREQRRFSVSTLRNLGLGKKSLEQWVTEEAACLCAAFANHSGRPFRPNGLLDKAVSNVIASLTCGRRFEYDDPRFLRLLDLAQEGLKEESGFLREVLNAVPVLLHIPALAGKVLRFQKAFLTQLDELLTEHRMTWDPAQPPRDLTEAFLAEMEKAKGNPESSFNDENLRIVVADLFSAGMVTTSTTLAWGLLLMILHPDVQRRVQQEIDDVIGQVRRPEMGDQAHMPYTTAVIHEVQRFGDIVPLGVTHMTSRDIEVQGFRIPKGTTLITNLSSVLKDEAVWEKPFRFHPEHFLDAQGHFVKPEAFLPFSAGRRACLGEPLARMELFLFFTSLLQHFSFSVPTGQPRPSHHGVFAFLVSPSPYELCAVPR
% is scaled to controls: 0 for no effect and ±100 for the full control effect.

Structure (SMILES)	AC50	activity, negative = inhibition
c1ccc2cc(NCNc3ccc4ccccc4c3)ccc2c1	1 µM (active)	
CC(NC(=O)C1(C)CC1(Br)Br)C(C)(C)C (stereo unspecified)	inactive	
CN(C)c1nc(NCc2ccccc2)nc(N/N=C/c2ccc(Cl)cc2Cl)n1	inactive	
C=CCNC(=O)c1ccc(-c2nc(-c3ccc(Cl)c(Cl)c3)cs2)cc1	inactive	
CCOc1ccc(-c2cc(CCCC(=O)Nc3cc(OC)ccc3OC)no2)cc1	inactive	
CSc1nnc(-c2ccc(Cl)cc2Cl)o1	inactive	
COC(=O)[C@@]1(Cc2ccc(OC)cc2)[C@@H]2C(=CC(=O)[C@H]2CC(=O)C(=O)N2CCCC2)CN1C(=O)c1ccccc1	inactive	
Cc1cc(OC(=O)c2ccc(Cl)cc2)cc(=O)n1C	inactive	
CC(C)Cn1c(C(C)C)nc([N+](=O)[O-])c1S(=O)(=O)c1ccc(F)cc1	inactive	
Cc1ccc(C)c(OCCCC(C)(C)C(=O)O)c1	inactive	
Cc1c(C)n(C(=O)CN2CCC(C)CC2)c2ccccc12	3.16 µM (active)	
O=c1cnc2cncnc2n1Cc1ccccc1	inactive	
O=C(O)C=Cc1ccc(Cn2ccnc2)cc1	0.0794 µM (active)	
CCSC(=N)N	inactive and 3.98 µM (active)	
c1ccc(CNc2ncnc3ccc(-c4cccnc4)cc23)cc1	10 µM (active)	
COCCN1C(=O)c2ccccc2C(C(=O)Nc2ccc3c(c2)OCCO3)C1c1ccc(F)cc1 (stereo unspecified)	inactive	
C[C@@H](C(=O)NCc1ccc(S(C)(=O)=O)cc1)[C@H]1C[C@]1(C)[C@H](NC(=O)OCc1ccccc1)c1ccccc1	0.398 µM (active)	
Nc1nc(C(=O)O)c(N=Nc2ccccc2)c(=O)[nH]1		-12.3% [at 11.4 µM] (inactive)
CCOC(=O)C1CCCN(C(=O)C2CCN(S(=O)(=O)N3CCC4(CC3)OCCO4)CC2)C1 (stereo unspecified)	inactive	
CCOc1ccc(NC(=O)CCNS(=O)(=O)c2ccc3c(c2)c(=O)n(C)c(=O)n3C)cc1	inactive	
CCn1c(=O)c2[nH]c(-c3ccccc3)nc2n(CC)c1=O	inactive	
Cc1cc(=O)[nH]c(-n2[nH]c3c(c2=O)CCCC3)n1	inactive	

Structure (SMILES)	AC50	activity, negative = inhibition
FC(F)(F)c1ccc(/C=N/N2CCN(Cc3cccc4ccccc34)CC2)cc1	inactive	
CCN(CC)C(=O)N1CCN(C)CC1		2.61% [at 25.6 µM] (inactive)
CCn1cc(C(=O)NCC(=O)OC)c2cc(OC)c(OC)cc2c1=O	inactive	
O=C(c1csnn1)N1CCC2(CCCN(Cc3ccccc3)C2)CC1	1.26 µM (active)	
Cc1nc(S(=O)(=O)N(C)c2ccccc2)c(C#N)c(C)c1Cl	inactive	
Cc1nonc1NC(=O)OCCN1CCOC1=O	inactive	
COc1cccc(-c2cc(C(F)(F)F)n3ncc(S(=O)(=O)c4ccccc4)c3n2)c1	inactive	
CCCOc1ccc(CSC(CC(=O)O)C(=O)O)cc1 (stereo unspecified)	inactive	
COc1ccccc1N1CCN(CCN2C(=O)c3ccccc3C(C)(C)C2=O)CC1	inactive	
CCC(=O)n1nc(-c2ccc(OC)cc2)nc1N	inactive	
C[C@@](Cc1ccc(O)c(O)c1)(NN)C(=O)O	inactive	
Cc1nc(-c2cccnc2)sc1C(N)=O	inactive	
COc1ccc(N2CCN(c3nc(Nc4ccc(F)cc4)nc(OC)n3)CC2)cc1	inactive	
COC(=O)c1c(NC(=O)Cn2cc([N+](=O)[O-])cn2)sc2c1CCC2	inactive	
CCCC[C@@H]1C[C@H]1C(NC(=O)c1ccccc1)c1ccc(-c2ccccc2)cc1 (stereo partly specified)	inactive	
CC(C)CO/N=C1/[C@H]2O[C@@H]2[C@@H](O)[C@H]2[C@H]1CCn1c(=O)n(-c3ccccc3)c(=O)n12		12.6% [at 11.4 µM] (inactive)
Clc1ccc([C@H](Cn2ccnc2)OCc2csc3c(Cl)cccc23)c(Cl)c1	5.01 µM (active)	
CC(C)Cn1c(N)c(C(=O)CSc2ccc3c(c2)OCCO3)c(=O)n(C)c1=O	inactive	
CCOC(=O)c1c(C)nc2sc3c(=O)n(-c4ccc(C)cc4)cnc3c2c1-c1ccc(OC)cc1	inactive	
CCOC(=O)NNC1CC(=O)N(c2ccc(OC)cc2)C1=O (stereo unspecified)	inactive	
COc1cc(O)c2c(O)c3c(c4c2c1[C@@]1(C4)C(C)=CCCC1(C)C)[C@H](O)[C@@]1(O)CC(=O)C(C(N)=O)=C(O)[C@]1(O)C3=O		-15.8% [at 11.4 µM] (inactive)
COC(=O)CCCC(=O)O		8.35% [at 11.4 µM] (inactive)

Structure (SMILES)	AC50	activity, negative = inhibition
COCCNc1ccnc(-c2ccccc2C(F)(F)F)n1	inactive	
O=C(COc1ccc(Br)cc1)N1CCC(c2ccccc2)C1 (stereo unspecified)	17.8 µM (active)	
CC(=O)Nc1ccc(-c2cc(C(=O)O)c3cc4ccccc4cc3n2)cc1		-6.98% [at 11.4 µM] (inactive)
COc1ccc(C(C(=O)NC2CCCCC2)N(C(=O)c2sc(C)nc2C)c2ccc(OC)cc2)cc1 (stereo unspecified)	inactive	
C=CCNC(=O)/C(=C\c1ccc2c(c1)OCO2)NC(=O)c1ccc(Br)cc1	25.1 µM (active)	
CC(C)(C)OC(=O)N1CCCC1C(=O)NCCc1ccccc1 (stereo unspecified)	inactive	
Cc1ccsc1/C=N/Nc1nc(Cl)c(Cl)cc1Cl	inactive	
COc1cc2nc(SCc3ccc(Cl)cc3Cl)n(Cc3cccs3)c(=N)c2cc1OC	2.24 µM (active)	
CCOC(=O)CSc1nc2ccccc2c(=O)n1CC1CCC(C(=O)NCc2ccco2)CC1 (stereo unspecified)	inactive	
COc1ccc(N2C(=O)CC(S/C(N)=N/N=C(\C)c3cccs3)C2=O)cc1 (stereo unspecified)	inactive	
CC(C)(C)NC(=O)Cn1nnc(-c2ccccc2NC(=O)c2cnccn2)n1	inactive	
O=C(c1ccccc1)c1ccc2n1CC[C@H]2C(=O)O	inactive	
CCOC(=O)Cc1csc(NC(=O)c2c(-c3c(Cl)cccc3Cl)noc2C)n1	inactive	
N#[N+]c1ccc(Nc2ccccc2)cc1		7.95% [at 11.4 µM] (inactive)
CC(=O)c1c(C)nc(-c2ccccc2)n1O	inactive	
CCn1c(C)c(C)c2cc(C(=O)Nc3cccc(Cl)c3)ccc21	inactive	
CCOC(=O)c1[nH]c2cc(OC)c(OC)cc2c1NC(=O)c1nonc1C	inactive	
O=C(O)c1cccnc1	inactive	
COc1cc(C=O)ccc1OCCCOc1ccccc1C(=O)O	inactive	
CN(C)[C@@H]1C(=O)C(C(N)=O)=C(O)[C@]2(O)C(=O)C3=C(O)c4c(O)ccc(Cl)c4[C@H](O)[C@H]3C[C@@H]12	inactive	
CCCCn1cnc2c(c(CC#N)nn2-c2ccccc2)c1=N	0.398 µM (active)	
CO[C@H]1COC(=O)CCC[C@@H](C)[C@H](OC)COC(=O)[C@H]2CCCN2C(=O)C/C=C\[C@@H]1C		6.78% [at 11.4 µM] (inactive)

Structure (SMILES)	AC50	activity, negative = inhibition
C=CC1=C(C(=O)O)N2C(=O)[C@@H](NC(=O)/C(=N\OCC(=O)O)c3csc(N)n3)[C@@H]2SC1		-1.18% [at 25.6 µM] (inactive)
Cc1cccc(NC(=O)c2cc(N3C(=O)CCC3=O)ccc2Cl)n1	inactive	
NC(=O)NC(=O)[C@H]1CCCC[C@@H]1C(=O)O		-4.03% [at 11.4 µM] (inactive)
N[C@@H]1[C@@H]2[C@@H]3C[C@H]4N(CC[C@@]14C(=O)C(=O)O)CC3=CCO[C@@H]2CC(=O)O		-4.74% [at 11.4 µM] (inactive)
CCOC(=O)c1cc(C#N)c(Oc2ccccc2OC)nc1-c1ccccc1	inactive	
CC(C)NC(=O)N1CCCC2(CCN(C(=O)c3ccco3)CC2)C1	2.51 µM (active)	
COCCn1c(=O)c(-c2cn(C)c3ccccc23)nc2cnc(OCc3ccccc3)nc21	inactive	
COc1ccc(O[C@H]2C=C[C@@H](c3ccccc3)O[C@H]2CO/N=C\C[C@@H]2C=C[C@H](OC(C)=O)[C@H](COC(C)=O)O2)cc1		-5.75% [at 11.4 µM] (inactive)
CSC(=N)N	inactive and 50.1 nM (active)	
COc1ccccc1N1CCN(CCCCN2C(=O)CCC2=O)CC1	inactive	
O=c1oc2c(Cl)cc(Cl)cc2cc1-c1nnc(Nc2ccccc2F)s1	inactive	
O=C(COc1ccc([N+](=O)[O-])cc1)NCc1ccccc1	inactive	
COc1ccccc1CN1CC[C@@]2(CCCN(C(=O)c3ccco3)C2)C1	0.501 µM (active)	
C[C@@H](NCc1cc(Br)cc2[nH]c(=O)c(=O)[nH]c12)P(=O)(O)O	inactive	
CCOC(=O)c1cnc(-c2ccccc2)nc1Oc1cccc(Cl)c1	inactive	
CCCn1cnc2c1c(=O)n(CCCCC(C)=O)c(=O)n2C	inactive	
CN(C)CCCNc1ncnc2nc[nH]c12		1.66% [at 11.4 µM] (inactive)
Cc1ccc(C)c(NC(=O)C2CC(O)CN2C(=O)OC(C)(C)C)c1 (stereo unspecified)	inactive	
O=C(N/N=C/c1ccc(O)cc1)c1csc2ccccc12	inactive	
O=C(c1cc(-c2ccccc2Cl)on1)N1CCN(C(=O)c2ccco2)CC1	inactive	
CCC(C)NS(=O)(=O)c1ccc(OCC(=O)NCC2CCCO2)cc1 (stereo unspecified)	inactive	
CCN1CCN(C(=O)N[C@H](C(=O)N[C@@H]2C(=O)N3[C@@H]2SC(C)(C)[C@@H]3C(=O)O)c2ccccc2)C(=O)C1=O	inactive	

Structure (SMILES)	AC50	activity, negative = inhibition
COc1cccc(-c2cc(NCc3ccccc3OC)ncn2)c1	15.8 µM (active)	
Cc1cc(C)cc(NC(=O)N2CCCC2C(=O)Nc2ccc(-n3cnnn3)c(C)c2)c1 (stereo unspecified)	inactive	
O=C(Cc1cccc2ccccc12)N/N=C/c1ccc(Sc2nc3ccccc3s2)o1	inactive	
O=P(Cc1cc[n+]([O-])cc1)(c1ccccc1)c1ccccc1	inactive	
Cc1cc(C)n(-c2cc(N3CCN(S(=O)(=O)c4ccc(C)c(C)c4)CC3)ccc2[N+](=O)[O-])n1	0.501 µM (active)	
c1csc(CNc2ncncc2-c2ccc3c(c2)OCO3)c1	10 µM (active)	
Cn1c(=O)c2c(ncn2CC(COCc2ccccc2Cl)OCc2ccccc2Cl)n(C)c1=O (stereo unspecified)	15.8 µM (active)	
O=C(c1ccco1)N1CCC2(CC1)CN(c1ccccc1)C2	inactive	
C=C(C)COc1ccc2c(c1)CCC1C2CC[C@]2(C)C(=O)/C(=N/O)CC12 (stereo partly specified)		14.1% [at 11.4 µM] (inactive)
Cc1ccc(-n2c(C)cc(C(=O)CSc3n[nH]c(N)n3)c2C)cc1	inactive	
CC(=NC1CCCCC1)c1ccccc1O		-7.44% [at 11.4 µM] (inactive)
Cc1ccc(Nc2nc(Cl)nc(N(C)C#N)n2)cc1	inactive	
COc1cc(N2CCOCC2)ncn1	inactive	
Cc1noc(C)c1C(=O)N1CCC[C@@]2(CCN(Cc3ccccc3)C2)C1	7.94 µM (active)	
CCOC(=O)C1CCCN(S(=O)(=O)c2ccccc2)C1 (stereo unspecified)	inactive	
COc1cccc(Nc2ncc3nc(-c4ccc(F)cc4)c(=O)n(C)c3n2)c1	inactive	
CC(C)CC(=O)N[C@H](C(=O)N[C@H](C(=O)N[C@@H](CC(C)C)[C@H](O)CC(=O)N[C@@H](C)C(=O)N[C@@H](CC(C)C)[C@H](O)CC(=O)O)C(C)C)C(C)C	inactive	
CCOC(=O)C1(S(=O)(=O)c2ccc(Cl)cc2)CCN(Cc2ccc(Cl)cc2)CC1	3.55 µM (active)	
